A selection: hits, their analogues and other compounds. The true share with any hit is near 13%.
USP8 inh: human USP8 deubiquitinase inhibition. P40818. purified USP8, Ub-rhodamine cleavage fluorescence, 30 min. inhibition, % at 20 µM. 47,000 compounds, 4.2% hits. AID 1645853
USP30 block: blocks human USP30 ubiquitin-rhodamine cleavage; 47,000 compounds, 5.3% hits; inhibition, % at 25 µM; AID 1645860; purified USP30, Ub-rhodamine cleavage fluorescence; Q70CQ3
Target sequence (Q70CQ3 whole entry, looked up): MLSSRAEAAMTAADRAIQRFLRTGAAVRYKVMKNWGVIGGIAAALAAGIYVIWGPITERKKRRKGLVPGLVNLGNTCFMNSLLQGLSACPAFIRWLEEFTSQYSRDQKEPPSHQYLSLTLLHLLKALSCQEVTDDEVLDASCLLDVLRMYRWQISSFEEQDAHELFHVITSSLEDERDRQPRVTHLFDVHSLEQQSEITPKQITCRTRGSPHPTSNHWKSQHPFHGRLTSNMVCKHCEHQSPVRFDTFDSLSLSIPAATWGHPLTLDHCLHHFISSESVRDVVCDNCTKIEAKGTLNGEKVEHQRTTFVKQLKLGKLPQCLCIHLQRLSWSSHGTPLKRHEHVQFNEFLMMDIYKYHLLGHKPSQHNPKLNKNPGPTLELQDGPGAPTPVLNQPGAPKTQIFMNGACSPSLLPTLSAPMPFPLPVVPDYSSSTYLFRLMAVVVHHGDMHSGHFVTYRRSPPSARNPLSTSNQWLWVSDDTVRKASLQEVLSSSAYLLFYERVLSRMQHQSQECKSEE
USP28 block: inhibitors of human USP28 deubiquitinase | 47,000 compounds, 3% hits | AID 1645857 | Q96RU2 | inhibition, % at 25 µM | purified USP28, Ub-rhodamine cleavage fluorescence, 30 min
OTUD3 inh: inhibitors of human OTUD3 deubiquitinase; Q5T2D3; purified OTUD3, Ub-rhodamine fluorescence, 2 h; inhibition, % at 25 µM; 47,000 compounds, 0.7% hits; AID 1645858
USP17 inh: human USP17-like deubiquitinase inhibition; purified USP17, Ub-rhodamine cleavage fluorescence, 3 h; inhibition, % at 50 µM; 47,000 compounds, 6.5% hits
A number is an active result; - = inactive; . = no result shown. Rule as the data show it: active = inhibition above about 30%; inactive = the rest.

SMILES | USP8 inh | USP30 block | USP28 block | OTUD3 inh | USP17 inh
Cc1ccc(-c2onc3ccc(C(=O)NC4CCN(Cc5ccccc5)CC4)cc23)cc1 | - | - | - | - | -
Cc1cc(Cl)ccc1S(=O)(=O)NCc1nc(C(=O)N2CCCC2)c(C)o1 | - | - | - | - | -
O=C(NC1CCCC1)c1cccc(-c2ccc(N3CCCC3)nc2)c1 | - | - | - | - | 51
COc1ccc(NC(=O)c2ccc(-c3ccc(N4CCCC4)nn3)cc2)c(OC)c1 | - | - | - | - | 40.7
Cc1nn(-c2ccccc2)c2c1[C@@H](c1ccc3c(c1)OCCO3)[C@H](NC(=O)c1ccccc1)C(=O)N2 | - | - | - | - | -
O=C(Cc1ccccc1)NCC(=O)N1CCC2(CC1)NCCc1[nH]cnc12 | - | - | - | - | -
Nc1ncnc2c1c(-c1ccccc1)c(-c1ccccc1)n2CCc1ccc(F)cc1 | - | 45 | - | - | 44
CC(C)c1nccn1CCC(=O)N1CCNCC1c1ccccc1 (configuration not stated) | - | - | - | - | -
Cc1ccc(NC(=O)c2nnc(C3CCCN3C(=O)C(C)C)s2)cc1 (configuration not stated) | - | - | - | - | -
COc1ccc(OC)c(C(C(=O)NC2CCCCC2)N(C(=O)c2ccc3c(c2)OCCO3)c2ccc(C)cc2)c1 (configuration not stated) | 33 | 41 | - | - | -
Cc1nn(-c2ccccc2)c2[nH]c(=O)c(CNCc3ccc4c(c3)OCO4)cc12 | 77.5 | - | - | - | -
COc1cccc(NC(=O)N2CCN(c3ncccc3C(F)(F)F)CC2)c1 | - | - | 42 | - | -
O=C(Nc1cccc(C(F)(F)F)c1)c1ccc(-c2nc(-c3ccc(Cl)cc3Cl)cs2)cc1 | - | - | - | - | 32
Cc1ccc(NC(=O)Cn2c(=O)nc(N3CCCC(C)C3)c3ccccc32)cc1 (configuration not stated) | - | - | - | - | -
CC1CCc2c(cc(-c3ccccc3)n2-c2ccc(C(=O)O)cc2)C1 (configuration not stated) | - | - | - | - | -
CCN(CC)C(=O)CN1CCC2(CC1)Nc1cc(Cl)ccc1C1=NCCN12 | - | - | - | - | -
COCCN(Cc1cc2cc(C)ccc2[nH]c1=O)S(=O)(=O)c1ccc(Cl)cc1 | - | - | - | - | 33
COc1ccc(Nc2cc(-c3cccc(C(F)(F)F)c3)nc(-c3ccncc3)n2)cc1 | 38 | - | - | - | .
COC(=O)c1cc2cc(NC(=O)c3cccc(Cl)c3)ccc2s1 | - | 36.4 | - | - | -
NC(c1c(O)ccc2ccccc12)P(=O)(O)O (configuration not stated) | 37.5 | - | - | - | -
Cc1nc(-c2ccccc2F)sc1C(=O)N1CCN(C=O)CC1 | - | - | - | - | -
CC1CN(C(=O)CCC(=O)NCc2ccccc2Cl)c2ccccc2O1 (configuration not stated) | - | - | - | - | .
c1csc(-c2nc(Nc3ccc4c(c3)CCC4)c3ccccc3n2)c1 | 57 | - | - | - | 71
Cc1cc(C(=O)Nc2ccc(-n3nnc(C(=O)N4CCCC4)n3)cc2)c(C)o1 | - | - | - | - | -
O=C(Cc1ccccc1[N+](=O)[O-])Nc1ccc(N2CCOCC2)cc1 | - | - | - | - | -
SMILES | USP8 inh | USP30 block | USP28 block | OTUD3 inh | USP17 inh
COc1ccc(-c2cc(-c3nnc(COC(=O)c4cccc([N+](=O)[O-])c4C)o3)c3ccccc3n2)cc1OC | 68 | - | - | - | -
O=C(COC(=O)c1ccc2c(c1)OCO2)Nc1ccc(N2CCCCC2)cc1 | - | - | - | - | 32.6
O=C(C1CCCN(S(=O)(=O)N2CCCCCC2)C1)N1CCN(c2ccccc2)CC1 (configuration not stated) | - | - | 54 | - | -
O=C1CC(c2ccco2)Cc2[nH]c(=O)c(C(=O)Nc3ccc(Cl)cc3)cc21 (configuration not stated) | - | - | 34.7 | - | 59.5
Cc1n[nH]c(C)c1CC(=O)NCc1nnc(-c2nccc3ccccc23)o1 | 33 | 34 | - | - | 40
O=c1[nH]c2ccccc2cc1CN(c1ccccc1)S(=O)(=O)c1ccc(Cl)cc1 | - | - | - | - | 48
CCOc1cc2c(cc1OCC)C(c1ccc(Cl)cc1)N(c1ccc(C(=O)O)cc1)C(=O)C2 (configuration not stated) | - | 31.1 | - | - | -
COc1ccc(S(=O)(=O)N2CCC(C(=O)Nc3ccc4c(c3)OCO4)CC2)cc1 | - | - | 38 | - | -
CCn1nnc(NCc2ccc(OCc3ccc(Cl)nc3)c(OC)c2)n1 | - | - | - | - | -

Source: PubChem BioAssay (Buhrlage Lab, Dana-Farber Cancer Institute and Novartis Institutes for BioMedical Research (Cambridge, Mass))
